Measured values: PubChem BioAssay (NCATS)
Inconclusive results are not listed. Active and inactive are the calls of the source. Calls follow the shape of the dose curve; as a rule, active = well fitted curve in the direction sought with a large enough effect; inconclusive = small, poorly fitted or top-dose-only effect, or another doubt; inactive = no such curve, though single readings can be large; an effect the other way counts as inactive or inconclusive.

Tests used:
[1] = Cellular Toxicity (caspase-3) Mesangial (AID 660); settings: mesangial cells, normalized: DMSO 0%, 100 µM tamoxifen 100%; at 91.7 µM (top of the series);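 also: combined caspase 3 and 7 activity read by Caspase-Glo luminescence; cells exposed to compound for 16 h before the caspase read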
How it was run: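 Mesangial cells, 1000/well, 5 h settle at 37 °C; compound 16 h, 37 °C; Caspase-Glo 3/7 reagent 20 min RT; luminescence. Norm.: DMSO = 0%, tamoxifen 100 uM = 100%. AC50, Hill fit.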

[2] = Cellular Toxicity (caspase-3) SK-N-SH (AID 661);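 also: 0% = DMSO basal and 100% = 10 µM staurosporine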
How it was run: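 Human neuroblastoma SK-N-SH, 1500 cells/well, 5 hr pre-incubation, then compound 16 hr, 37 °C. Caspase-Glo 3/7 reagent, 1 hr RT, luminescence. Norm. to DMSO/10 uM staurosporine; Hill-fit AC50.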

[3] = Cellular Toxicity (caspase-3) H-4-II-E (AID 663); settings: H-4-II-E rat hepatoma, scaled: DMSO 0%, 100 µM tamoxifen 100%; at 92.2 µM (top of the series);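 also: cells exposed to compound for 16 hr before readout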
How it was run: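 Apoptosis induction is scored as increased luminescence from caspase 3/7 substrate cleavage in rat hepatoma H-4-II-E cells exposed to compound for 16 hr. Activity is scaled between DMSO and 100 uM tamoxifen.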

[4] = Cellular Toxicity (caspase-3) Hek293 (AID 664); settings: HEK293 caspase-3 activation, DMSO = 0%, 100 µM tamoxifen = 100%; at 92.2 µM (top of the series);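 also: cells exposed to compound for 16 h at 37 °C before readout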
How it was run: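 Cells plated, 5 hr at 37 °C; compounds added; 16 hr at 37 °C; Caspase-Glo 3/7 reagent, 20 min RT; luminescence read. Activation expressed relative to DMSO and 100 uM tamoxifen, AC50 by Hill model.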

[5] = Cellular Toxicity (caspase-3) N2a (AID 665);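 also: compound exposure lasted 16 h at 37 °C before readout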
How it was run: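 N2a cells, 1500/well, 5 h settle at 37 °C; cpd 16 h, 37 °C; Caspase-Glo 3/7, 1 h RT; luminescence. Norm: DMSO = 0, 10 uM staurosporine = 100%. AC50, Hill fit.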

[6] = Cellular Toxicity (caspase-3) NIH 3T3 (AID 666);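 also: caspase signal read after 16 h compound exposure; 0% = DMSO basal and 100% = 100 µM tamoxifen stimulation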
How it was run: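 Luminescence from aminoluciferin released by caspase-3/7 cleavage of a peptide substrate served as read-out. Mouse fibroblast NIH 3T3 cells were exposed to compounds over a concentration range for 16 hours, and AC50 values came from standard Hill modelling.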

[7] = Cellular Toxicity (caspase-3) Renal Proximal Tubule (AID 667); settings: Potency: caspase-3 activation;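 also: cells exposed to compound for 16 hours at 37 °C before detection; 0% = DMSO basal and 100% = 10 µM staurosporine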
How it was run: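 In qHTS format, rat primary proximal tubule cells seeded at 1000 per well are exposed to compounds for 16 hours at 37 °C. An increase in Caspase-Glo 3/7 luminescence indicates caspase activation.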

[8] = target: Cytochrome P450 3A4 (Homo sapiens) (UniProt P08684); assay: qHTS Assay for Inhibitors and Substrates of Cytochrome P450 3A4 (AID 884); also: % is scaled to controls: 0 for no effect and ±100 for the full control effect; nearly all actives have a fitted effect of over 50% in size
How it was run: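 20 nM human CYP3A4 with 25 uM Luciferin-PPXE (at KM) in 200 mM KPO4, preincubated 10 min with compound; NADPH regeneration started a 60 min RT reaction. Luciferin detected by luminescence, normalized to 57 uM ketoconazole as full inhibition.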

[9] = Cell Viability - LYMP2-001 (AID 921);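 also: cells exposed to compound for 24 h at 37 °C; 0% = DMSO only and full inhibition = tetraoctylammonium bromide control wells; nearly all actives have a fitted effect of over 70% in size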
How it was run: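 qHTS, 1536-well; lymphoblastoid cells, 24 hr compound, 37 C; ATP by CellTiter-Glo, 30 min RT; luminescence; Hill-fit AC50.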

Cytochrome P450 3A4 (Homo sapiens), sequence (P08684 whole entry, looked up): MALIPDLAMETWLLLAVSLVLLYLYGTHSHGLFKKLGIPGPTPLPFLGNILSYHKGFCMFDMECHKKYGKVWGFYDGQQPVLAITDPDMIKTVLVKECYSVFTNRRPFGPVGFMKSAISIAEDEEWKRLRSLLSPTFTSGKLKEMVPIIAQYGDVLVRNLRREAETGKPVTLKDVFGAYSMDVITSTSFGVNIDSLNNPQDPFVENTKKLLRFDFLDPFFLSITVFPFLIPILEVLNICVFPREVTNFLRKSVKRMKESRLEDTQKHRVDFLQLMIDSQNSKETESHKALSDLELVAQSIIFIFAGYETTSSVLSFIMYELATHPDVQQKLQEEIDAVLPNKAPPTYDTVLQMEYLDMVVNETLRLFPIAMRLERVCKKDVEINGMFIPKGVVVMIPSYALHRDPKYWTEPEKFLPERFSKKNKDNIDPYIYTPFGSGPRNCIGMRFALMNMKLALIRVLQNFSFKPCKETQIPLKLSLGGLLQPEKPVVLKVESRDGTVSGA

ClCCl
inactive: caspase-3 activation [1] -1.27% | outcome [2] | caspase-3 activation [3] -0.724% | caspase-3 activation [4] 1.14% | outcome [5] | outcome [6] | Potency [7] | Potency [8] | Potency [9]

N#Cc1ccccc1
inactive: caspase-3 activation [1] -0.669% | outcome [2] | caspase-3 activation [3] 0.346% | caspase-3 activation [4] 1.36% | outcome [5] | outcome [6] | Potency [7] | Potency [8] | Potency [9]

CC(=O)Nc1cccc(N)c1
inactive: caspase-3 activation [1] 0.0656% | outcome [2] | caspase-3 activation [3] 0.403% | caspase-3 activation [4] 0.134% | outcome [5] | outcome [6] | Potency [7] | Potency [8] | Potency [9]

O=C(O)c1ccccc1[N+](=O)[O-]
inactive: caspase-3 activation [1] 0.745% | outcome [2] | caspase-3 activation [3] 1.85% | caspase-3 activation [4] 2.82% | outcome [5] | outcome [6] | Potency [7] | Potency [8] | Potency [9]

O=[N+]([O-])c1cccc(Cl)c1
inactive: caspase-3 activation [1] -0.653% | outcome [2] | caspase-3 activation [3] 0.41% | caspase-3 activation [4] -2.38% | outcome [5] | outcome [6] | Potency [7] | Potency [8] | Potency [9]

CC/C=C/C#N
inactive: caspase-3 activation [1] -0.969% | outcome [2] | caspase-3 activation [3] 0.211% | caspase-3 activation [4] 1.85% | outcome [5] | outcome [6] | Potency [7] | Potency [8] | Potency [9]

O=C(O)CNC(=O)c1ccc(CO)o1
inactive: caspase-3 activation [1] -0.765% | outcome [2] | caspase-3 activation [3] -0.71% | caspase-3 activation [4] -0.0261% | outcome [5] | outcome [6] | Potency [7] | Potency [8] | Potency [9]

C(=C/c1ccccc1)/c1ccccc1
inactive: caspase-3 activation [1] 0.853% | outcome [2] | caspase-3 activation [3] 0.852% | caspase-3 activation [4] 5.17% | outcome [5] | outcome [6] | Potency [7] | Potency [8] | Potency [9]

NS(=O)(=O)O
inactive: caspase-3 activation [1] 1.36% | outcome [2] | caspase-3 activation [3] 1.83% | caspase-3 activation [4] 1.35% | outcome [5] | outcome [6] | Potency [7] | Potency [8] | Potency [9]

Cc1ccc(Cl)cc1
inactive: caspase-3 activation [1] 0.555% | outcome [2] | caspase-3 activation [3] 0.337% | caspase-3 activation [4] 0.748% | outcome [5] | outcome [6] | Potency [7] | Potency [8] | Potency [9]

CCC(C)(C)C
inactive: caspase-3 activation [1] 0.949% | outcome [2] | caspase-3 activation [3] -0.587% | caspase-3 activation [4] -1.96% | outcome [5] | outcome [6] | Potency [7] | Potency [8] | Potency [9]

Cc1cccc(C)c1O
inactive: caspase-3 activation [1] -0.0557% | outcome [2] | caspase-3 activation [3] -0.375% | caspase-3 activation [4] -3.44% | outcome [5] | outcome [6] | Potency [7] | Potency [8] | Potency [9]

Nc1nc2ccccc2[nH]1
inactive: caspase-3 activation [1] -0.927% | outcome [2] | caspase-3 activation [3] -0.868% | caspase-3 activation [4] 0.0156% | outcome [5] | outcome [6] | Potency [7] | Potency [8] | Potency [9]

Nc1cccc(C(F)(F)F)c1
inactive: caspase-3 activation [1] 2.31% | outcome [2] | caspase-3 activation [3] -0.107% | caspase-3 activation [4] 2.75% | outcome [5] | outcome [6] | Potency [7] | Potency [8] | Potency [9]

c1ccc(Nc2ccccc2)cc1
inactive: caspase-3 activation [1] -0.717% | outcome [2] | caspase-3 activation [3] 0.361% | caspase-3 activation [4] -0.415% | outcome [5] | outcome [6] | Potency [7] | Potency [8] | Potency [9]

CC(C)(C)OCC1CO1 (configuration not stated)
inactive: caspase-3 activation [1] 0.391% | outcome [2] | caspase-3 activation [3] 0.741% | caspase-3 activation [4] 2.04% | outcome [5] | outcome [6] | Potency [7] | Potency [8] | Potency [9]

CC#N
inactive: caspase-3 activation [1] 1.61% | outcome [2] | caspase-3 activation [3] 0.385% | caspase-3 activation [4] 1.27% | outcome [5] | outcome [6] | Potency [7] | Potency [8] | Potency [9]

CCCCC(CC)CNCC(CC)CCCC (configuration not stated)
inactive: caspase-3 activation [1] -1.31% | outcome [2] | caspase-3 activation [3] -0.122% | caspase-3 activation [4] 0.754% | outcome [5] | outcome [6] | Potency [7] | Potency [8] | Potency [9]

Nc1cccc(S(=O)(=O)O)c1
inactive: caspase-3 activation [1] -0.0111% | outcome [2] | caspase-3 activation [3] -0.597% | caspase-3 activation [4] -1.89% | outcome [5] | outcome [6] | Potency [7] | Potency [8] | Potency [9]

CC(C)C=O
inactive: caspase-3 activation [1] 1.06% | outcome [2] | caspase-3 activation [3] 0.472% | caspase-3 activation [4] -1.91% | outcome [5] | outcome [6] | Potency [7] | Potency [8] | Potency [9]

CC(=O)C1(C)CC2=C(CCCC2(C)C)CC1C (configuration not stated)
inactive: caspase-3 activation [1] 1.57% | outcome [2] | caspase-3 activation [3] 1.88% | caspase-3 activation [4] 2.01% | outcome [5] | outcome [6] | Potency [7] | Potency [8] | Potency [9]

OCCO
inactive: caspase-3 activation [1] -0.444% | outcome [2] | caspase-3 activation [3] -0.0515% | caspase-3 activation [4] 0.819% | outcome [5] | outcome [6] | Potency [7] | Potency [8] | Potency [9]

O=C1OC(=O)c2cc([N+](=O)[O-])ccc21
inactive: caspase-3 activation [1] -0.00553% | outcome [2] | caspase-3 activation [3] -0.24% | caspase-3 activation [4] -0.39% | outcome [5] | outcome [6] | Potency [7] | Potency [8] | Potency [9]
